Assay [1] deals with 5'-AMP-activated protein kinase catalytic subunit alpha-2 (Homo sapiens) (UniProt P54646). The settings on record: at 1 µM.
In assay [2] the target is T1, NUAK family SNF1-like kinase 1 (Homo sapiens) (UniProt O60285).
T1 sequence (whole entry): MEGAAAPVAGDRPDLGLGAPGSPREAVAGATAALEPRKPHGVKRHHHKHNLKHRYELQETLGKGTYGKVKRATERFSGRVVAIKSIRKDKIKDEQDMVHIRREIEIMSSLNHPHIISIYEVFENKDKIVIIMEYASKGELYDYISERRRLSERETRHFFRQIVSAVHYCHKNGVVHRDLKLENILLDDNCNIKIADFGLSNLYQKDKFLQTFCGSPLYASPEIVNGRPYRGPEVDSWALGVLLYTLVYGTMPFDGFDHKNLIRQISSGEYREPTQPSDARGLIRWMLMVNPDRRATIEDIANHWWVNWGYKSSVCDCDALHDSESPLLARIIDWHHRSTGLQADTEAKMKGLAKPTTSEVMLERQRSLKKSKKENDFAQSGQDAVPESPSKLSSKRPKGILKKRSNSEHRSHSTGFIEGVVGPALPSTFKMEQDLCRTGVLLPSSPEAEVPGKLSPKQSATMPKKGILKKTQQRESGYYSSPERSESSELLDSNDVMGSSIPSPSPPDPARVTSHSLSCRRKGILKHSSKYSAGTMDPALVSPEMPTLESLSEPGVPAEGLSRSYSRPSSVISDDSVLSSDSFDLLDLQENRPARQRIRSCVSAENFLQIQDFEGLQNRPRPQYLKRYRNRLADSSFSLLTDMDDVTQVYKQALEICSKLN
Conditions: at 0.1 µM.

In assay [3] the target is T1, NUAK family SNF1-like kinase 1 (Homo sapiens). The settings on record: at 1 µM.
For assay [4], the target named is T2, Serine/threonine-protein kinase BRSK1 (Homo sapiens) (UniProt Q8TDC3).
T2 sequence (whole entry): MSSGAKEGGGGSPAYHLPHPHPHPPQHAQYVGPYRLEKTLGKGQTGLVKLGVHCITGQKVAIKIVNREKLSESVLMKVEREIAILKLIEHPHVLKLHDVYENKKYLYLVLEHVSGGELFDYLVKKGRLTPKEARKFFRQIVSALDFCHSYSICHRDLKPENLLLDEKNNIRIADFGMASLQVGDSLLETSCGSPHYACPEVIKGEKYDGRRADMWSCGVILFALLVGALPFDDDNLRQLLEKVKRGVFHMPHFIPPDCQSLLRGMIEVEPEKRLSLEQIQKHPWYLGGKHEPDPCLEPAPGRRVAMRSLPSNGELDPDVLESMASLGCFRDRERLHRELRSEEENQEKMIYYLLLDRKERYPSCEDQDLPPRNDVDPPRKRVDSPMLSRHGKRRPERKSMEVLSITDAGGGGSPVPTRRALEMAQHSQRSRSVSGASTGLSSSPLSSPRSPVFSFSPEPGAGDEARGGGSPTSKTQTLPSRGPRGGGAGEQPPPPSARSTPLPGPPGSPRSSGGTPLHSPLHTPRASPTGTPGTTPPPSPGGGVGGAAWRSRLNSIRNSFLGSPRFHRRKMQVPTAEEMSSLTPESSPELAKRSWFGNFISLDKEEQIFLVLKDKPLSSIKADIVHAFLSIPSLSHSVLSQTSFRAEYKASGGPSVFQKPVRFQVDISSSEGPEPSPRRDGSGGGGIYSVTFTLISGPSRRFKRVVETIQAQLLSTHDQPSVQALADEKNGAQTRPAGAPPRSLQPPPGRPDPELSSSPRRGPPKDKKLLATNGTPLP
The settings on record: at 0.1 µM.

Assay [5] deals with T2, Serine/threonine-protein kinase BRSK1 (Homo sapiens). The settings on record: at 1 µM.
For assay [6], the target named is T3, Serine/threonine-protein kinase BRSK2 (Homo sapiens) (UniProt Q8IWQ3).
T3 sequence (whole entry): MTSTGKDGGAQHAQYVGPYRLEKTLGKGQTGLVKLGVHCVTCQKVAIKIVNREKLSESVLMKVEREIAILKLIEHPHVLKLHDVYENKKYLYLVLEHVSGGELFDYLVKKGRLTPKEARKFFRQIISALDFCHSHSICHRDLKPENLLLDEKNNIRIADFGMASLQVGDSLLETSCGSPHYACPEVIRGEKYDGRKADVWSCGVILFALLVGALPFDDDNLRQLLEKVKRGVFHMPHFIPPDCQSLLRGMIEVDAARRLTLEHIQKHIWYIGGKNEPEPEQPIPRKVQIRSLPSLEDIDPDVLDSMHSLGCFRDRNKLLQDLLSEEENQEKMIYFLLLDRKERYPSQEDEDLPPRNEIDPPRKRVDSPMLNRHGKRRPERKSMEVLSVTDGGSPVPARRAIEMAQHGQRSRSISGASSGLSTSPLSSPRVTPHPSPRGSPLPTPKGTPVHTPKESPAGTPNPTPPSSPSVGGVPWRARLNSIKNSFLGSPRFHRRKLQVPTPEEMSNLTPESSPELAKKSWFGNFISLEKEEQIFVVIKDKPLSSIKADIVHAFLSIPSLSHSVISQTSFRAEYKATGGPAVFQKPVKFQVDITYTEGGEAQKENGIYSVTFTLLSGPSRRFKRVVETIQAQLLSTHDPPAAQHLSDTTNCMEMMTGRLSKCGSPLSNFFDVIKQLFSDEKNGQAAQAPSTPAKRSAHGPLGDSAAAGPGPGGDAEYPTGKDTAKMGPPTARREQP
Conditions: at 0.1 µM.

Assay [7] addresses T3, Serine/threonine-protein kinase BRSK2 (Homo sapiens). Conditions: at 1 µM.
Assay [8] deals with Calcium/calmodulin-dependent protein kinase type 1D (Homo sapiens) (UniProt Q8IU85). Conditions: at 0.1 µM.
The target is the same in assay [9]. The settings on record: at 1 µM.
Assay [10] deals with Calcium/calmodulin-dependent protein kinase type II subunit alpha (Homo sapiens) (UniProt Q9UQM7). The settings on record: at 0.1 µM.

These results are taken from ChEMBL document CHEMBL1961873, “Compounds: GSK PKIS; Assays: Nanosyn kinase panel” (2012).

5'-AMP-activated protein kinase catalytic subunit alpha-2 (Homo sapiens), sequence (P54646 whole entry, looked up): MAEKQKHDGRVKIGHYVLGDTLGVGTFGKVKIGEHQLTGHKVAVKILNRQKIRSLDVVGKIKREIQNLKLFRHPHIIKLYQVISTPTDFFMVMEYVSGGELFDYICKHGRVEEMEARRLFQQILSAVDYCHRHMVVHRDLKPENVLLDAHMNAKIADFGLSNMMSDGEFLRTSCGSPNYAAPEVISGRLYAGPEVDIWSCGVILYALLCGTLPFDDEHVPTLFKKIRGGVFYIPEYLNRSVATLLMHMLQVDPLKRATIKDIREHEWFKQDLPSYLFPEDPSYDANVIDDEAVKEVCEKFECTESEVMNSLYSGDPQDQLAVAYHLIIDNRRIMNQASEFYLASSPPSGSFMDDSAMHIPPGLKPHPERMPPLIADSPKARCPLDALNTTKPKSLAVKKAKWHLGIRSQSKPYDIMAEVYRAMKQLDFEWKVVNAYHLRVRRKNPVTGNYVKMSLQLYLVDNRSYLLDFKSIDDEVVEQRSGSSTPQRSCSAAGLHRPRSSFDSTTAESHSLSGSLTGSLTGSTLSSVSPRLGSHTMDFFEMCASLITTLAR
Calcium/calmodulin-dependent protein kinase type 1D (Homo sapiens), sequence (Q8IU85 whole entry, looked up): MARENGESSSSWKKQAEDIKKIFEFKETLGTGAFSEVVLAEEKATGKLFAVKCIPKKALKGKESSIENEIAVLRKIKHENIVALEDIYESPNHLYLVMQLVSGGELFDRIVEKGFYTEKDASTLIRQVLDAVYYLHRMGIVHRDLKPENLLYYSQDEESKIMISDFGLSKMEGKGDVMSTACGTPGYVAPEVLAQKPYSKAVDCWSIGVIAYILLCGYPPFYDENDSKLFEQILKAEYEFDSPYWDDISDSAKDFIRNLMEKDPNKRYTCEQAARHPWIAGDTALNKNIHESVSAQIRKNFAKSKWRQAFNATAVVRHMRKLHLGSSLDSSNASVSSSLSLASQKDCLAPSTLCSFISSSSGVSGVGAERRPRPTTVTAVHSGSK
Calcium/calmodulin-dependent protein kinase type II subunit alpha (Homo sapiens), sequence (Q9UQM7 whole entry): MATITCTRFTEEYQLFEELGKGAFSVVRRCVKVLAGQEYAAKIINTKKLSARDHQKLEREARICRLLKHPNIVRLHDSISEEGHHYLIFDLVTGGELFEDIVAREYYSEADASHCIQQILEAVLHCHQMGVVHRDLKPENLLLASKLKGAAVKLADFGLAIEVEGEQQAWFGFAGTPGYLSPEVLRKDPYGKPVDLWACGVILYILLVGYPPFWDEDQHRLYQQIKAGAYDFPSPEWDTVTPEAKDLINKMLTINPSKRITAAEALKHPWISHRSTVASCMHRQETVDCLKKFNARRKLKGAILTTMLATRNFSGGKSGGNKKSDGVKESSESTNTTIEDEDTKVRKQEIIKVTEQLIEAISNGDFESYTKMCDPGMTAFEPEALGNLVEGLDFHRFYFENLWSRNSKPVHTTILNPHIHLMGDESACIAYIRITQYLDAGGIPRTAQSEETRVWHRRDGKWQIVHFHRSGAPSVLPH

With `Fc1ccc(-c2nn3ccccc3c2-c2ccncc2)cc1`, the inhibition (in general, the drop in the measured response relative to a control, in per cent) is 2.49% in [1]; -0.02% in assay [2]; 1.09% in [3]; 0.59% in [4]; 1.1% in assay [5]; 1.69% in assay [6]. Further, the inhibition stood at 0.78% in assay [7], 0.87% in assay [8], 1.9% in [9] and 3.85% in assay [10].

As to `CCCN(CCS(C)(=O)=O)Cc1ccc(-c2ccc3ncnc(Nc4ccc(OCc5cccc(F)c5)c(Cl)c4)c3c2)o1`, the inhibition in assay [1] was 2.91%; in [2] it was -7.52%; in assay [3] it was 4.57%; in assay [4], 1.22%; in [5] it was 3.8%; in [6], 1.68%. Moreover, the inhibition in assay [7] is 7.08%; in assay [8] it was 0.15%; in assay [9] it was 1.73%; in [10], 0.86%.

Turning to `CN1CCC(n2cnc(-c3ccc(F)cc3)c2-c2ccnc(N)n2)CC1`, the inhibition in [1] is 3.56%; in [2] it was -0.55%; in assay [3], 5.58%; in assay [4] it was 1.29%; in [5], 1.45%; in assay [6], 1.08%. In addition, the inhibition in assay [7] came out at 7.04%; in [8], 0.79%; in assay [9] it was 1.05%; in assay [10], 2.13%.

As to `COc1ccc2c(-c3ccnc(Nc4cccc(OC(F)(F)F)c4)n3)cnn2n1`, the inhibition is 5.72% in assay [1]; 6.86% in [2]; 30.7% in assay [3]; -1.42% in assay [4]; 3.33% in assay [5]; 2.27% in assay [6]. The inhibition in [7] came out at 3.88%; in [8] it was 0.18%; in [9], 2.77%; in assay [10], 4.78%.

Consider `Nc1nc(-c2cccc(Cl)c2)c(-c2ccc3ncccc3n2)s1`, for which the inhibition in [1] is 3.28%; in assay [2], -2.86%; in [3], 5.81%; in [4] it was 0.2%; in [5], 1.68%; in assay [6] it was 1.95%. Further, the inhibition in assay [7] is 4.51%; in [8], -0.44%; in assay [9] it was 0.6%; in assay [10], 3.5%.

Turning to `CNC(=O)c1cccc(C#Cc2cncnc2Nc2ccc(OCc3cccc(F)c3)c(Cl)c2)c1`, the inhibition in [1] is 1.89%; in [2], 0.54%; in [3], 8.68%; in assay [4], -0.7%; in assay [5], 2.56%; in assay [6] it was 1.59%. Moreover, the inhibition in assay [7] is 4.03%; in assay [8] it was -1.04%; in assay [9] it was -0.89%; in [10] it was 1.34%.

Turning to `c1ccc(COc2ccc(Nc3ncnc4ccc(-c5ccco5)cc34)cc2)cc1`, the inhibition is 3.28% in assay [1]; -0.16% in assay [2]; -1.67% in assay [3]; -0.97% in [4]; 1.48% in assay [5]; 0.91% in assay [6]. Besides, the inhibition in assay [7] was 1.54%; in assay [8] it was 0.28%; in [9], 11.7%; in [10] it was 2.01%.

As for `CCNC(=O)O[C@H]1CN[C@H](C#Cc2cc3ncnc(Nc4ccc(OCc5cccc(F)c5)c(Cl)c4)c3s2)C1`, the inhibition in assay [1] was determined as 4.45%; in assay [2], 1.68%; in [3], 6.34%; in assay [4], 0.67%; in [5], 2.32%; in assay [6], 2.25%. Also, the inhibition in [7] worked out at 1.26%; in assay [8], 1.21%; in [9], 2.24%; in [10], 3.45%.

Regarding `NC(=O)c1sc(-n2cnc3ccc(C(F)(F)F)cc32)cc1OCc1ccccc1Br`, the inhibition in [1] is 3.78%; in assay [2], -0.18%; in assay [3] it was 3.82%; in [4], 0.06%; in assay [5], 1.03%; in assay [6], 2.41%. Also, the inhibition is 4.25% in assay [7], -0.93% in assay [8], 0.69% in [9] and 1.87% in assay [10].

With `Nc1nc(-c2ccc(F)cc2)c(-c2ccc3ncccc3n2)s1`, the inhibition in assay [1] was determined as 3.37%; in assay [2], 3.85%; in assay [3], 7.09%; in assay [4] it was 1.97%; in assay [5], 3.32%; in assay [6] it was 2.41%. Besides, the inhibition in [7] turned out to be 5.28%; in assay [8], 0.67%; in assay [9], 0.5%; in [10], 4.42%.

On to `O=S(=O)(CCNCc1ccc(-c2ccc3ncnc(Nc4ccc(OCc5cccc(F)c5)c(Cl)c4)c3c2)o1)c1ccccc1`, for which the inhibition was 4.37% in assay [1]; 0.36% in assay [2]; 2.65% in [3]; -0.02% in assay [4]; 4.07% in [5]; 3.29% in [6]. In addition, the inhibition was 3.94% in [7], 1.31% in assay [8], 1.55% in assay [9] and 4.23% in [10].

For `CN1CCC(n2cnc(-c3ccc(F)cc3)c2-c2ccnc(Nc3ccccc3)n2)CC1`, the inhibition in assay [1] was 2.34%; in assay [2] it was -2.56%; in [3] it was 4.19%; in [4], 0.59%; in assay [5], 0.41%; in [6] it was 0.56%. For the same molecule, the inhibition in [7] stood at 1.93%; in assay [8], 0.81%; in assay [9] it was 1.85%; in assay [10], 3.46%.

Turning to `c1ccc(-c2nc3n(c2-c2ccc4c(c2)OCO4)CCC3)nc1`, the inhibition in assay [1] was 3.64%; in assay [2], 4.41%; in assay [3], -1.66%; in assay [4], 1.42%; in assay [5], 2.54%; in assay [6] it was 1.52%. The inhibition in assay [7] is 4.23%; in assay [8], 0.16%; in assay [9], 0.16%; in [10] it was -0.46%.

As for `CCN1CCC(CC(=O)Nc2n[nH]c3nnc(-c4cccc(F)c4F)cc23)CC1`, the inhibition in assay [1] is 5.17%; in assay [2], -1.66%; in [3] it was 1.56%; in [4], -0.52%; in assay [5], 3.84%; in [6] it was 2.07%. Also, the inhibition in assay [7] was -0.1%; in assay [8], 1.6%; in assay [9] it was -1.42%; in assay [10] it was 3.17%.

Regarding `[O-][S+]1CCN(Cc2ccc(-c3ccc4ncnc(Nc5ccc(OCc6cccc(F)c6)c(Cl)c5)c4c3)o2)CC1`, the inhibition in assay [1] came out at 5.75%; in assay [2], 0.9%; in assay [3], 3.1%; in assay [4], 1.17%; in assay [5], 3.09%; in assay [6] it was 3.06%. For the same molecule, the inhibition is 4.57% in assay [7], 0.83% in [8], 1.18% in assay [9] and 3.06% in assay [10].

Regarding `Cc1cccc(Nc2ncc(-c3ccccc3)o2)c1`, the inhibition in [1] was determined as 6.16%; in assay [2], 2.69%; in assay [3], 19.2%; in assay [4], 0.14%; in [5] it was 0.64%; in assay [6], 1.19%. The inhibition in [7] was found to be 4.26%; in assay [8], 1.45%; in [9], 3.78%; in [10], 4.05%.
